Reference: PubChem BioAssay (NCI)
About 83,000 compounds went through this panel and 20% of them were active in at least one assay; those are over-represented in the sample as a whole.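 A percent growth of 40 corresponds to 60% growth inhibition; 0 means no net growth; -100 means all cells died. Active threshold: below 10.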 Active and inactive are the calls of the source.

Test system: SNB-75 CNS
Assay: NCI-60 one-dose screen, 48 h (100 = growth as untreated, 0 = no growth, -100 = all killed)
Settings: 10 µM unless noted

For `CCOC(=O)c1c(Nc2ccccc2)nn2c(N)c(C#N)c(-c3ccccc3)nc12`, which growth is on record?
The growth was 86.1% (inactive).

For `COC(=O)c1ccc(NC(=S)N2CCc3ccc([N+](=O)[O-])cc3C2)cc1O`, which growth is on record?
The growth was 112% (inactive).

`CCCC(=O)NC(c1cccc(N(C)C)c1)c1cc(C)c2cccnc2c1O` (centres undefined) was tested. Which growth did it give?
The growth was 76.8% (inactive).

Which growth does the source give for `COc1cc(/C=C/C(=O)c2cc(OC)c(OC)c(OC)c2)ccc1Oc1nc(NCCO)nc(N2CCOCC2)n1` here?
Its growth is 15.2% (inactive).

With `CS(=O)(=O)c1ccc(-n2cc(/C=C/C(=O)c3ccc(NC(=O)CO[N+](=O)[O-])cc3)c(-c3ccc(Cl)cc3)n2)cc1` as the compound, how does the growth read?
Its growth is 111% (inactive).

With `Cc1cc2nc3c4cc(Cl)ccc4n(CC(=O)NCCN(C)C)c3nc2cc1C` as the compound, how does the growth read?
The growth was 64.1% (inactive).

For `Cc1cc2nc3c4cc(Cl)ccc4n(CC(=S)NCCN(C)C)c3nc2cc1C`, which growth is on record?
Its growth is -19.1% (active).

For `NS(=O)(=O)c1ccc(Nc2nc(SCC(=O)c3ccc(Cl)cc3)nc3ccccc23)cc1`, which growth is on record?
Its growth is 75.3% (inactive).

Which growth does the source give for `Clc1ccc2oc3c(NCCCN4CCOCC4)c4ccccc4nc3c2c1` here?
Its growth is 24.7% (inactive).

With `Cc1ccc(/C=C/c2nn3c(-c4ccco4)nnc3s2)cc1C` as the compound, how does the growth read?
The growth was 96.5% (inactive).

How did the growth turn out when `N=C1CC(=O)NN1C(=O)CSc1nc2sc3c(c2c(=O)n1-c1ccc(Cl)cc1)CCCC3` was run?
Its growth is 73.7% (inactive).

How did the growth turn out when `O=C(NNc1nc2cc(F)ccc2n2c(CN3CC4(COC4)C3)ccc12)c1cnccn1` was run?
The growth was 63.1% (inactive).

For `COc1cc2nc(-c3ccc(C)cc3)cc(OCCCNCC3CCCO3)c2cc1OC` (centres undefined), which growth is on record?
The growth was 80.7% (inactive).

Which growth does the source give for `CS(=O)(=O)c1ccc(-c2nc3ccccn3c2C=Nc2ccc(Cl)cc2)cc1` here?
The growth was 77.9% (inactive).
